Reference: PMC7862700, “An all-to-all approach to the identification of sequence-specific readers for epigenetic DNA modifications on cytosine”

Tests used:
Test in all cases: DAPPL (digital affinity profiling via proximity ligation, sequencing); 10 mM Tris-HCl pH 7.5, 50 mM NaCl, 1 mM DTT, 4% glycerol, room temperature, 30 min; GST-TFs on glutathione beads, 16-mer random dsDNA library, 0.1% formaldehyde crosslink after washing; high values mean tight binding
FLI1 = molecular target: T1, FLI1 (Homo sapiens, UniProt Q01543 1-452); conditions: protein: recombinant; tags: N-terminal GST; dsDNA, one strand shown
T1 sequence: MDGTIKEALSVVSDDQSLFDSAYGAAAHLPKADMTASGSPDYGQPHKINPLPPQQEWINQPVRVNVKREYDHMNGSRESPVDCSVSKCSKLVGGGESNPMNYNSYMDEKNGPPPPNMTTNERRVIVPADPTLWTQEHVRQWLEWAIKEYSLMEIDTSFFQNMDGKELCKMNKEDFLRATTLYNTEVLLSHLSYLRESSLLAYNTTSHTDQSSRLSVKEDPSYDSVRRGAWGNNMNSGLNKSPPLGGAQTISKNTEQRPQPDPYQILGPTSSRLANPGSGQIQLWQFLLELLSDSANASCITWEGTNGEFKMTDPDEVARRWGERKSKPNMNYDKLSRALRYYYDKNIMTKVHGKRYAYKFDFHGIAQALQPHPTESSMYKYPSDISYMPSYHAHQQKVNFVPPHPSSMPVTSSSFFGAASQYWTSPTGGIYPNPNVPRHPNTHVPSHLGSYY
Outline: (§1)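 A tag-only sample was pooled with DNA-barcoded human transcription factors that had been expressed in yeast as GST fusions and captured on glutathione beads. The pools were incubated for 30 min at room temperature with 200 nmole of a random double-stranded 16-mer DNA library in Tris/NaCl/DTT/glycerol buffer, then washed, crosslinked with 0.1% formaldehyde, proximity-ligated (BsaI/T4 ligase, 1 h, 37 °C), PCR-amplified and sequenced on an Illumina NextSeq500. Binding signal is each hexamer's read frequency for a factor divided by its frequency for the tag-only sample.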

ELK1 = molecular target: T2, ELK1 (Homo sapiens, UniProt P19419 1-428); conditions: protein: recombinant; tags: N-terminal GST; dsDNA, one strand shown
T2 sequence: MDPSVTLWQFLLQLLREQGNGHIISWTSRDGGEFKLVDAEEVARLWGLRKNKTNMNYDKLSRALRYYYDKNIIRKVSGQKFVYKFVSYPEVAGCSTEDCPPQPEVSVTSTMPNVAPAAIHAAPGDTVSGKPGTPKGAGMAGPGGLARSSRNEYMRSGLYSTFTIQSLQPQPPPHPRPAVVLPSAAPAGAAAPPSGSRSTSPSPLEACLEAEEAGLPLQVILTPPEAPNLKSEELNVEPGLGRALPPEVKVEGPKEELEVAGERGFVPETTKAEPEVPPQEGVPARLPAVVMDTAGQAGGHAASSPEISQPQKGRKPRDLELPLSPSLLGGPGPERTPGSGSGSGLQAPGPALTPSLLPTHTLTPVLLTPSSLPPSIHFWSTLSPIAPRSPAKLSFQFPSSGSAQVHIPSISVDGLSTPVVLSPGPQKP
Outline: as §1

GABPA = molecular target: T3, GABPA (Homo sapiens, UniProt Q06546 1-454); conditions: protein: recombinant; tags: N-terminal GST; dsDNA, one strand shown
T3 sequence: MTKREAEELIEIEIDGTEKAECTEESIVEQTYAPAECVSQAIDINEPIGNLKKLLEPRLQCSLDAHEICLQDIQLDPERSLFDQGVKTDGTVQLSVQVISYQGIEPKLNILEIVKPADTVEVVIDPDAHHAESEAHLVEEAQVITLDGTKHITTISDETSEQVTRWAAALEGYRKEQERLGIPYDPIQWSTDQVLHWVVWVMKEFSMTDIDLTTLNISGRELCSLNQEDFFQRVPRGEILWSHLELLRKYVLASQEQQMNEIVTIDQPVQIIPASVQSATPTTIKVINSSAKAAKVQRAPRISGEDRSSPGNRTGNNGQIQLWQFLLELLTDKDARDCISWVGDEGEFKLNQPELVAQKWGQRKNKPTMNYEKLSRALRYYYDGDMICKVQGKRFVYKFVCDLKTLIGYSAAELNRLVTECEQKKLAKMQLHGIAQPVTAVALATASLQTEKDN
Outline: as §1

ERG = molecular target: T4, ERG (Homo sapiens, UniProt P11308 1-479); conditions: protein: recombinant; tags: N-terminal GST; dsDNA, one strand shown
T4 sequence: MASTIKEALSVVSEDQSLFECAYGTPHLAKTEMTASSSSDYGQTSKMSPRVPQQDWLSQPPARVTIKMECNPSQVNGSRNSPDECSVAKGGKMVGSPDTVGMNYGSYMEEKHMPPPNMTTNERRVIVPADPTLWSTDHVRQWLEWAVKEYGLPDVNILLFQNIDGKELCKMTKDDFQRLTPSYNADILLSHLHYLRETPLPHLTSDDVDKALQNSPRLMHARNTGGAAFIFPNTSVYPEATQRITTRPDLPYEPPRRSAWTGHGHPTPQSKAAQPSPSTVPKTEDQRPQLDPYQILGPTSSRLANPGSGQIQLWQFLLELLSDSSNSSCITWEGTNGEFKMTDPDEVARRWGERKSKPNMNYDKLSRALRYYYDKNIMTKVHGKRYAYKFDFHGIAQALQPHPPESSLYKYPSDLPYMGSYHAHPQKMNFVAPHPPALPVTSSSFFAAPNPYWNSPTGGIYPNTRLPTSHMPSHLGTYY
Outline: as §1

ELF1 = ELF1 (Homo sapiens, UniProt P32519 1-619); conditions: protein: recombinant; tags: N-terminal GST; dsDNA, one strand shown
Outline: as §1

EHF = molecular target: T5, EHF (Homo sapiens, UniProt Q9NZC4 1-300); conditions: protein: recombinant; tags: N-terminal GST; dsDNA, one strand shown
T5 sequence: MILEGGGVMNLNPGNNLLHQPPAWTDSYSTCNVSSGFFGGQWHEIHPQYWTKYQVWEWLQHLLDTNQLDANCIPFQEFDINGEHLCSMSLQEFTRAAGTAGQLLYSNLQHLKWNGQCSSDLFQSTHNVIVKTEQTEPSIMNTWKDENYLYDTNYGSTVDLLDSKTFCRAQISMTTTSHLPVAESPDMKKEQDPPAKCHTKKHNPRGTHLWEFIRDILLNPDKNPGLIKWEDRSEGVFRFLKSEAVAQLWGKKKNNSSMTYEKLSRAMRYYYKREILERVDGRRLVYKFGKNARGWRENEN
Outline: as §1

SPI1 = SPI1 (Homo sapiens, UniProt P17947 1-270); conditions: protein: recombinant; tags: N-terminal GST; dsDNA, one strand shown
Outline: as §1

SPIB = SPIB (Homo sapiens, UniProt Q01892 1-262); conditions: protein: recombinant; tags: N-terminal GST; dsDNA, one strand shown
Outline: as §1

ELK3 = molecular target: T6, ELK3 (Homo sapiens, UniProt P41970 1-407); conditions: protein: recombinant; tags: N-terminal GST; dsDNA, one strand shown
T6 sequence: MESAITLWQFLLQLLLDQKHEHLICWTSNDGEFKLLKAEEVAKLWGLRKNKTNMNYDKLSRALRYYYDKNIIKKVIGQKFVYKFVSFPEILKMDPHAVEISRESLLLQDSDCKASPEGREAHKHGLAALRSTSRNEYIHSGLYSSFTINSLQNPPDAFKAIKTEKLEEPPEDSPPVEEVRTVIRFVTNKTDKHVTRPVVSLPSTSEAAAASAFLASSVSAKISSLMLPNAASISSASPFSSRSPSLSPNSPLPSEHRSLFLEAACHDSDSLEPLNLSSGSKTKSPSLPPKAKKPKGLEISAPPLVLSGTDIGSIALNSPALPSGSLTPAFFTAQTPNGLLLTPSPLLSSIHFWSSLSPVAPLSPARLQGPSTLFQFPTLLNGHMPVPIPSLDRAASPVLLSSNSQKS
Outline: as §1

FEV = molecular target: T7, FEV (Homo sapiens, UniProt Q99581 1-238); conditions: protein: recombinant; tags: N-terminal GST; dsDNA, one strand shown
T7 sequence: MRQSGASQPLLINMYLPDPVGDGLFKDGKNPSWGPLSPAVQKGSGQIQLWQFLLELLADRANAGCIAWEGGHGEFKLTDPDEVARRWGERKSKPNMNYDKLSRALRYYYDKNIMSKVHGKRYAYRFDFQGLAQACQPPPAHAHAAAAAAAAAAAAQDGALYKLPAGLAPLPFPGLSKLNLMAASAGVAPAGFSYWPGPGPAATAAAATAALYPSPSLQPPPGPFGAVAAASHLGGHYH
Outline: as §1

ETV5 = ETV5 (Homo sapiens, UniProt P41161 1-510); conditions: protein: recombinant; tags: N-terminal GST; dsDNA, one strand shown
Outline: as §1

HSF1 = HSF1 (Homo sapiens, UniProt Q00613 1-529); conditions: protein: recombinant; tags: N-terminal GST; chain copies: 3; dsDNA, one strand shown
Outline: as §1

SPIC = molecular target: T8, SPIC (Homo sapiens, UniProt Q8N5J4 1-248); conditions: protein: recombinant; tags: N-terminal GST; dsDNA, one strand shown
T8 sequence: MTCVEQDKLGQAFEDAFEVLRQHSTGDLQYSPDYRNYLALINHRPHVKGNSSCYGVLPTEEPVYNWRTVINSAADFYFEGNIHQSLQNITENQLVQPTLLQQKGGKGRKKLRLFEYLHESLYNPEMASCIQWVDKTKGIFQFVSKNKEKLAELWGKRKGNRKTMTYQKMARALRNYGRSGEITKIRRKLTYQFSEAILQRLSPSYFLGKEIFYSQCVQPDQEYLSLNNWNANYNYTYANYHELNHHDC
Outline: as §1

ELF4 = ELF4 (Homo sapiens, UniProt Q99607 1-663); conditions: protein: recombinant; tags: N-terminal GST; dsDNA, one strand shown
Outline: as §1

ELK4 = molecular target: T9, ELK4 (Homo sapiens, UniProt P28324-2 1-405); conditions: protein: recombinant; tags: N-terminal GST; dsDNA, one strand shown
T9 sequence: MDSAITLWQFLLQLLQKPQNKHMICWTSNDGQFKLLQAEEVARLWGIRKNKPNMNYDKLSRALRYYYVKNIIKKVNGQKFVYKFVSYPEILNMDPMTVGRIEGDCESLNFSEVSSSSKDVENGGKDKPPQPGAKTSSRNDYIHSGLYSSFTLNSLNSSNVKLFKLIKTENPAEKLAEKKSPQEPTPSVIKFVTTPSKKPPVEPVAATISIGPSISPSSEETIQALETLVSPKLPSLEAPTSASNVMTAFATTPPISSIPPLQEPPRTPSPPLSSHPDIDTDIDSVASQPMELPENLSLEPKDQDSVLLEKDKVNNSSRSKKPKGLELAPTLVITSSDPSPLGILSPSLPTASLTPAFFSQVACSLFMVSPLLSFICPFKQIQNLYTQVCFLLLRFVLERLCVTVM
Outline: as §1

ETV2 = molecular target: T10, ETV2 (Homo sapiens, UniProt O00321 1-342); conditions: protein: recombinant; tags: N-terminal GST; dsDNA, one strand shown
T10 sequence: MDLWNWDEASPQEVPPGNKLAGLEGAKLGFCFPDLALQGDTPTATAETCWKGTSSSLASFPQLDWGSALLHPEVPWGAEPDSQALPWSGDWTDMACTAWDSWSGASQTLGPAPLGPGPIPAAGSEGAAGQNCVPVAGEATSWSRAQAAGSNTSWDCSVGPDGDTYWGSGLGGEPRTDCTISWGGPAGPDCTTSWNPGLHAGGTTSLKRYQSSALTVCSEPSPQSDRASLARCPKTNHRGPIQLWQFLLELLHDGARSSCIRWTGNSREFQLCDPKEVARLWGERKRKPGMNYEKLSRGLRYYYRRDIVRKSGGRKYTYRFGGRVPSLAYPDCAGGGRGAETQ
Outline: as §1

ELF3 = molecular target: T11, ELF3 (Homo sapiens, UniProt P78545 1-371); conditions: protein: recombinant; tags: N-terminal GST; dsDNA, one strand shown
T11 sequence: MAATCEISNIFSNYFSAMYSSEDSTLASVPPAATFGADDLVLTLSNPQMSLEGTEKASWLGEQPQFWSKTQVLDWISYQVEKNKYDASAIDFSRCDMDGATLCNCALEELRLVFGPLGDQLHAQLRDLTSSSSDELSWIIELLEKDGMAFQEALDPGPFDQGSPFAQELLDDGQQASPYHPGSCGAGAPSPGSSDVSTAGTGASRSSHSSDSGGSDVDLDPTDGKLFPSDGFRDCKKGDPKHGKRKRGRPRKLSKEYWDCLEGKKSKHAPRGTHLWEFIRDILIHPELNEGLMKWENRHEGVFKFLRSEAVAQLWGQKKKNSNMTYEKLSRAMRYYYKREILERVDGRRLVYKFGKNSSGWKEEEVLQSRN
Outline: as §1

CRX = CRX (Homo sapiens, UniProt O43186 1-299); conditions: protein: recombinant; tags: N-terminal GST; dsDNA, one strand shown
Outline: as §1

ETV1 = ETV1 (Homo sapiens, UniProt P50549 1-477); conditions: protein: recombinant; tags: N-terminal GST; dsDNA, one strand shown
Outline: as §1

Sequence of ELF4 (Q99607 whole entry): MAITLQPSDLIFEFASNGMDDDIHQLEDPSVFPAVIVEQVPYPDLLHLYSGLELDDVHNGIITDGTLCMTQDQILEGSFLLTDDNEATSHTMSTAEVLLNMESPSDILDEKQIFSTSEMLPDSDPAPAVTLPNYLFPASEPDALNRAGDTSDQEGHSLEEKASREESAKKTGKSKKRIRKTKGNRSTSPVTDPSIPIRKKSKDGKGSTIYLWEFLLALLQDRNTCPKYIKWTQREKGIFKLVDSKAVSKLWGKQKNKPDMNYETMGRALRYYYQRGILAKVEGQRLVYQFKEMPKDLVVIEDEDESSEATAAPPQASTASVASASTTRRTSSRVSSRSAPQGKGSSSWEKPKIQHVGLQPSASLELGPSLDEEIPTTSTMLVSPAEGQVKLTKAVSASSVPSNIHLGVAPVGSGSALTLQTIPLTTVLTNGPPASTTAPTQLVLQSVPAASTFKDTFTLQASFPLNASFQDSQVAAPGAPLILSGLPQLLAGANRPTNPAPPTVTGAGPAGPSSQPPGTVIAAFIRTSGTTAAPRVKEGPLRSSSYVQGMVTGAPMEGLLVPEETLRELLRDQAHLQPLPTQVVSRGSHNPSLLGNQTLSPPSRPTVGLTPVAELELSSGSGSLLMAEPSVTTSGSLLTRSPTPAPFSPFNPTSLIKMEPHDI
Sequence of ETV5 (P41161 whole entry): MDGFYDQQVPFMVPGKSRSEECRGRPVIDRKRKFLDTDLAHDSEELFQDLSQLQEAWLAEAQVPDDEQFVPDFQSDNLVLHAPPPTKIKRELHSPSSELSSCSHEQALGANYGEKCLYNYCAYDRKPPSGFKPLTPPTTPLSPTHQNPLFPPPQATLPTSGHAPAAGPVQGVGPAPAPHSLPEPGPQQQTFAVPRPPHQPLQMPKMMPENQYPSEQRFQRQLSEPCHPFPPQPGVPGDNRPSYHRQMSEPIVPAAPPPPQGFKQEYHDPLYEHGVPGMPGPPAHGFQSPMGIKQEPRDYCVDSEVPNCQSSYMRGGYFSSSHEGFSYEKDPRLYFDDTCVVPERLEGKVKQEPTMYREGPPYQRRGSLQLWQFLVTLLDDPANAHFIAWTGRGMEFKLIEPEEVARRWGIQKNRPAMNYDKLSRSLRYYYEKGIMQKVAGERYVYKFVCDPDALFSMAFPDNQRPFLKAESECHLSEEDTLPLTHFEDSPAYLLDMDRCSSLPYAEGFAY
Sequence of ETV1 (P50549 whole entry): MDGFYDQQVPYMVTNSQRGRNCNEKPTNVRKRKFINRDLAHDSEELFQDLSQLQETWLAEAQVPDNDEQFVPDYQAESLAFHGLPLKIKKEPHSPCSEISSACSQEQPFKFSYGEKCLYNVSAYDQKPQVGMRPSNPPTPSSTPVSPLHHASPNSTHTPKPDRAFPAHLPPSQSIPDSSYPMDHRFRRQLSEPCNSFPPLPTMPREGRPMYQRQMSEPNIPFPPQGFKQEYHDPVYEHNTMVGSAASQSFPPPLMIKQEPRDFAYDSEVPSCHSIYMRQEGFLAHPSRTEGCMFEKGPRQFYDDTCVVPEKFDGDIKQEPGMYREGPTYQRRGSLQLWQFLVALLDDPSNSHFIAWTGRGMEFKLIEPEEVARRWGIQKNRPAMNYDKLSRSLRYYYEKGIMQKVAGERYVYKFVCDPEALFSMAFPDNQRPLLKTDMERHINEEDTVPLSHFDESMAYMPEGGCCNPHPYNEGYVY
Sequence of ELF1 (P32519 whole entry): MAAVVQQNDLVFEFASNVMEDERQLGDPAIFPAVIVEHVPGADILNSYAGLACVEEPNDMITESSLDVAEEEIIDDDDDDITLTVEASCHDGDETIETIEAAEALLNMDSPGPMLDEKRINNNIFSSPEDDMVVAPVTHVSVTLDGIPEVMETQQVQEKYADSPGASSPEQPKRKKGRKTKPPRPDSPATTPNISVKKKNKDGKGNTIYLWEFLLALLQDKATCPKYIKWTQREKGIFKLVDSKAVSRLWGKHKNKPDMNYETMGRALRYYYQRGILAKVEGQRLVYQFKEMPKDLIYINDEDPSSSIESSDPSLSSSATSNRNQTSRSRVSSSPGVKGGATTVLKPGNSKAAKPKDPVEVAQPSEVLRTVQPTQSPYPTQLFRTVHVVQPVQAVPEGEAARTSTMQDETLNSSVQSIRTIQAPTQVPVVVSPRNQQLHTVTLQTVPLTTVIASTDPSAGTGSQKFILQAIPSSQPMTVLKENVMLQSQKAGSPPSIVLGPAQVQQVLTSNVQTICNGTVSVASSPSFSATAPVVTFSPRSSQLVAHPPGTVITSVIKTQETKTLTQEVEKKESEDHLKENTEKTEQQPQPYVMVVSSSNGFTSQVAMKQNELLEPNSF
Sequence of CRX (O43186 whole entry): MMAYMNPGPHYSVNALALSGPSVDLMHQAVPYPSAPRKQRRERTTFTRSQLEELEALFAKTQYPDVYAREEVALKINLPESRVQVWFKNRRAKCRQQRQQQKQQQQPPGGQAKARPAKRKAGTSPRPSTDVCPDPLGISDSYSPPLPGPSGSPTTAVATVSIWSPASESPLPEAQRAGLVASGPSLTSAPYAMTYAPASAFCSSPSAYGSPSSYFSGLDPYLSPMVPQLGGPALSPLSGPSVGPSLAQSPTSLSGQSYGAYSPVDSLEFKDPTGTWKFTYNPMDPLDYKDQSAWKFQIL
Sequence of SPIB (Q01892 whole entry): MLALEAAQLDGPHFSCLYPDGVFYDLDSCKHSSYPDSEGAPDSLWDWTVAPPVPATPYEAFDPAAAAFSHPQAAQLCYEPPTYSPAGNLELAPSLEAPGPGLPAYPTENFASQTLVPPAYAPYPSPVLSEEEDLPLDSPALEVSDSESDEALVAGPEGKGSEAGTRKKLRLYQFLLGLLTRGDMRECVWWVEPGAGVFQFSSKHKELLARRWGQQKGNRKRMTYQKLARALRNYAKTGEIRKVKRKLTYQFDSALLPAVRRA
Sequence of HSF1 (Q00613 whole entry): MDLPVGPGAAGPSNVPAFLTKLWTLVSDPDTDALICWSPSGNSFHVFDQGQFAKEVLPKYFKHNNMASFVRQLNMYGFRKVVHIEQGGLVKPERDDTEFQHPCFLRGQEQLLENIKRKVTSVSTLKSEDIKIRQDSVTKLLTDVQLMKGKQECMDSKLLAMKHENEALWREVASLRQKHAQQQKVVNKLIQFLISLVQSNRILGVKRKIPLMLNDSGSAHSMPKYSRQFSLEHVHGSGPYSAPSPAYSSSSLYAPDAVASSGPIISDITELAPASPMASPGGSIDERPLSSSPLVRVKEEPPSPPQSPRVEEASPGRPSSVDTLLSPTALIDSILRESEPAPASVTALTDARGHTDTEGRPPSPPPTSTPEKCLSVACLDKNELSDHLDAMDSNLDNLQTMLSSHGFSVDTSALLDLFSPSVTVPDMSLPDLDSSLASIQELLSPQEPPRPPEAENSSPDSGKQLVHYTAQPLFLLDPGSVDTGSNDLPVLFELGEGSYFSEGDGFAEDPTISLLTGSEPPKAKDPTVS

With TGGTCT the binding signal (FLI1) was 1.56 fold enrichment (6-mer frequency, TF over GST control), the binding signal (ELK1) was 1.69 fold enrichment (6-mer frequency, TF over GST control) and the binding signal (GABPA) was 1.47 fold enrichment (6-mer frequency, TF over GST control). The binding signal (ERG) was 1.49 fold enrichment (6-mer frequency, TF over GST control), the binding signal (ELF1) was 1.49 fold enrichment (6-mer frequency, TF over GST control) and the binding signal (EHF) was 1.66 fold enrichment (6-mer frequency, TF over GST control). For the same sequence, the binding signal (SPI1) was 1.58 fold enrichment (6-mer frequency, TF over GST control), the binding signal (SPIB) was 1.76 fold enrichment (6-mer frequency, TF over GST control) and the binding signal (ELK3) was 1.65 fold enrichment (6-mer frequency, TF over GST control). For the same sequence, the binding signal (FEV) was 1.45 fold enrichment (6-mer frequency, TF over GST control), the binding signal (ETV5) was 1.52 fold enrichment (6-mer frequency, TF over GST control) and the binding signal (HSF1) was 1.12 fold enrichment (6-mer frequency, TF over GST control). For the same sequence, the binding signal (SPIC) was 1.34 fold enrichment (6-mer frequency, TF over GST control), the binding signal (ELF4) was 1.57 fold enrichment (6-mer frequency, TF over GST control) and the binding signal (ELK4) was 1.48 fold enrichment (6-mer frequency, TF over GST control). The binding signal (ETV2) was 1.33 fold enrichment (6-mer frequency, TF over GST control), the binding signal (ELF3) was 1.28 fold enrichment (6-mer frequency, TF over GST control) and the binding signal (CRX) was 1.17 fold enrichment (6-mer frequency, TF over GST control). For the same sequence, the binding signal (ETV1) was 1.5 fold enrichment (6-mer frequency, TF over GST control).
